# Laboratory results reported in PubChem BioAssay (Tox21).
# The source made the active and inactive calls. Calls come from the whole dose curve; as a rule, active = well fitted curve in the direction sought with a large enough effect in the repeat runs; inconclusive = weak or mixed curves; inactive = flat fitted curve, though single readings scatter. Non-standard residues stand in square brackets, D forms with d. Residues, ends and D or L forms follow the SMILES beside them. pGlu = O=C1CC[C@@H](C(=O)O)N1
# Test: qHTS assay to test for compound auto fluorescence at 460 nm (blue) in HepG2 cell free culture (AID 720685)
# Details: Cell-free culture medium, blue autofluorescence 405/460 nm; series mostly up to 46 µM
# From the text: U.S. Tox21 Program National Center for Advancing Translational Sciences [NCATS] NIH Chemical Genomics Center [NCGC] U.S. Environmental Protection Agency [EPA] National Institutes of Environmental Health Sciences [NIEHS] National Toxicology Program [NTP] U.S. Food and Drug Administration [FDA] Tox21 Assay Overview: Compound auto fluorescence often interferes with screening of the compound library against various biological targets and signaling pathways. Some of these compounds may have fluorophoric properties. Such properties may interfere with the assay outputs resulting in false positives and/or negatives. To decrease such complications and ensure the compound activities are relevant in terms of biological response, the Tox21 10K compound library was screened for auto fluorescence. From the fluorophores used as reporter signals in our screening assays, the auto fluorescence equivalencies of compounds against three fluorophores have been evaluated: Triamterene, Fluorescein and Rose Bengal sodium for blue, green and red fluorescence, respectively. The fluorescence intensities were measured using Excitation/Emission wavelengths at 405/460nm, 485/535nm and 540/590nm for blue, green and red labels, respectively. This assay includes the blue fluorescence data.
# Tox21 Assay Protocol Summary: 5 uL of culture medium (MEM containing 10% FBS) per well was dispensed into black wall/clear bottom 1536-well plates using a Multidrop Combi Dispenser (ThermoFisher Scientific, Waltham, MA). After 23 nL compound or DMSO vehicle was transferred into assay plate by a pintool work station (Kalypsys, San Diego, CA), fluorescence intensities in the assay plates were measured by an Envision (PerkinElmer, Shelton, CT) plate reader using three labels for measuring blue, green and red fluorescence at […] 460, 535 and 590nm respectively.
row,SMILES,outcome
1,OC[C@H]1O[C@@H](n2cnc3c2NC=NC[C@H]3O)C[C@@H]1O,inactive
2,CC(C)(C)C(=O)OCOC(=O)[C@@H]1N2C(=O)[C@@H](N=CN3CCCCCC3)[C@H]2SC1(C)C,inactive
3,CCOC(=O)Cc1cccc(-c2cc(CCCCCCc3ccc(O[C@H]4O[C@H](COC(C)=O)[C@@H](OC(C)=O)[C@H](OC(C)=O)[C@@H]4OC(C)=O)c(-c4cccc(CC(=O)OCC)c4)c3)ccc2O[C@H]2O[C@H](COC(C)=O)[C@@H](OC(C)=O)[C@H](OC(C)=O)[C@@H]2OC(C)=O)c1,inactive
4,O=C(OC1C[C@@H]2CC3C[C@H](C1)N2CC3=O)c1c[nH]c2ccccc12 (stereo not given in full),inactive
5,CCN(CC)CCC(=O)N1c2ccccc2Sc2ccc(Cl)cc21,inactive
6,CCC(=O)OCC(=O)[C@@]1(OC(=O)CC)[C@H](C)C[C@H]2[C@@H]3CCC4=CC(=O)C=C[C@]4(C)[C@@]3(F)[C@@H](O)C[C@@]21C,inactive
7,C#C[C@]1(OC(C)=O)CC[C@H]2[C@@H]3CCC4=CC(=O)CC[C@@H]4[C@H]3CC[C@@]21C,inactive
8,CCOC(=O)[C@@H](N)CS,inactive
9,CCc1ccc(S(=O)(=O)O)cc1,inactive
10,CC[C@H](C)[C@H](NC(=O)[C@H](Cc1ccccc1)NC(=O)[C@H](C)NC(=O)[C@H](CC(=O)O)NC(=O)[C@H](CCCCN)NC(=O)[C@H](CO)NC(=O)[C@@H]1CCCN1C(=O)[C@@H]1CCC(=O)N1)C(=O)NCC(=O)N[C@@H](CC(C)C)C(=O)N[C@@H](CCSC)C(N)=O ([pGlu]PSKDAFIGLM-NH2),inactive
11,CC(O)[C@@H]1NC(=O)[C@H](Cc2ccccc2)NC(=O)[C@H](C(C)O)NC(=O)[C@H](CCCCN)NC(=O)[C@H](Cc2c[nH]c3ccccc23)NC(=O)[C@H](Cc2ccccc2)NC(=O)[C@H](Cc2ccccc2)NC(=O)[C@H](CC(N)=O)NC(=O)[C@H](CCCCN)NC(=O)[C@@H](NC(=O)CNC(=O)[C@H](C)N)CSSC[C@@H](C(=O)O)NC(=O)[C@H](CO)NC1=O (stereo not given in full),inactive
12,COC(=O)C1=C(C#N)NC(C)=C(C(=O)OC(C)C)C1c1cccc([N+](=O)[O-])c1 (stereo not given),inactive
13,CC1CCC(NC(=O)N(CCCl)N=O)CC1 (stereo not given),inactive
14,Cc1ncc(COP(=O)(O)O)c(CN)c1O,inactive
15,O=C(COc1ccc(Cl)cc1)OCCNC12CC3CC(CC(C3)C1)C2,inactive
16,[O]=[Bi][O][Bi]=[O],inactive
17,CCCCCCOc1ccc(C(=N)N(CCCC)CCCC)c2ccccc12,inactive
18,Nc1ccn(C[C@@H](CO)OCP(=O)(O)O)c(=O)n1,inactive
19,Cc1cccc(C)c1Nc1ncccc1C(=O)O,inactive
20,O=S(=O)(O)CCCS(=O)(=O)O,inactive

row,SMILES,outcome
1,CC(C)[C@@H](N)C(=O)O,inactive
2,CS(=O)(=O)c1ccc(C2=C(c3ccccc3)C(=O)OC2)cc1,inactive
3,CN(C)CCCN1c2ccccc2C(C)(C)c2ccccc21,inactive
4,NS(=O)(=O)c1cc2c(cc1Cl)NC(Cc1ccccc1)NS2(=O)=O (stereo not given),inactive
5,CCCCc1cc2c(=O)c(C(=O)OC)c[nH]c2cc1OCc1ccccc1,inactive
6,O=C(O)CC/C=C\CC[C@@H]1[C@@H](N2CCCCC2)[C@@H](O)C[C@@H]1OCc1ccc(-c2ccccc2)cc1,inactive
7,N[C@H](CCC(=O)O)C(=O)O,inactive
8,OCCO[C@@H]1[C@@H](O)[C@H](O)[C@@H](CO)O[C@@H]1O,inactive
9,NC(Cc1ccccc1)C(=O)O (stereo not given),inactive
10,CCCCC[C@H](O)/C=C/[C@H]1[C@H](O)CC(=O)[C@@H]1CCCCCCC(=O)O,inactive
11,CCCCCCCCCCCCCCCCCCOP(=O)([O-])OC1CC[N+](C)(C)CC1,inactive
12,CC1(C)S[C@@H]2[C@H](NC(=O)C(C(=O)O)c3ccsc3)C(=O)N2[C@H]1C(=O)O (stereo not given in full),inactive
13,CC(=C\c1ccccc1)/C=C1/SC(=S)N(CC(=O)O)C1=O,inactive
14,CCN(CC)c1ccc(C(=C2C=CC(=[N+](CC)CC)C=C2)c2ccccc2)cc1,inactive
15,CCCCCC(O)/C=C/C=O (stereo not given),inactive
16,COc1ccc(CCNCC(O)COc2cccc(C)c2)cc1OC (stereo not given),inactive
17,O=C(O)c1nc(=O)[nH]c(=O)[nH]1,inactive
18,CCCCC/C=C\C/C=C\C/C=C\CCCCC(=O)O,inactive
19,CC(C)(C)CC(C)(C)c1cc(Cc2cc(C(C)(C)CC(C)(C)C)cc(-n3nc4ccccc4n3)c2O)c(O)c(-n2nc3ccccc3n2)c1,inactive
20,O=C1NCCN1c1ncc([N+](=O)[O-])s1,inactive
